Molecules are shown by their SMILES. Out of some 340,000 compounds screened, about 930 (0.27%) were called active.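 Rule for the calls: active = inhibition above the screen-wide average of all tested compounds plus 3 SD (cut at about 25% in these data); inactive = the rest.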 The sample as a whole holds a higher share of actives than the screen did.

One may read the inhibition as the change of the read-out against control, counted positive when it falls.

Platelet-activating factor acetylhydrolase IB subunit alpha1 (Homo sapiens), sequence (Q15102 whole entry, looked up): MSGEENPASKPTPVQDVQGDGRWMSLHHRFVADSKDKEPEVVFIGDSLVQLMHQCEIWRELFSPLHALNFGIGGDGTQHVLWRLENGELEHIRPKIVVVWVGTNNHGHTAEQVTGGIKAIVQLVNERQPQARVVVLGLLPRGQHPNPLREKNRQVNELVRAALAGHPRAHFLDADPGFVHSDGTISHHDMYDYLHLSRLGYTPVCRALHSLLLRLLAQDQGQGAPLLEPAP

This test addresses Platelet-activating factor acetylhydrolase IB subunit alpha1 (Homo sapiens) (UniProt Q15102). Nature of the test: inhibition of PAF acetylhydrolase 1B subunit 3 – biochemical, fluorescence polarization, human, primary screen (AID 492972).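 Note: 0% = enzyme with DMSO only and 100% = wells lacking PAFAH1B3 protein.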 The settings on record: recombinant PAFAH1B3, FP-rhodamine probe, at 3.39 µM, active compounds read high. (In general: Fluorescence polarisation rises when a labelled molecule tumbles more slowly, as on binding a larger partner.)
Regarding `O=C(Nc1nccs1)C1CCN(S(=O)(=O)c2ccc(Cl)c(C(F)(F)F)c2)CC1`, the inhibition is 7.86% (inactive).

With `N#Cc1c(-c2ccc(Cl)cc2)c2c([nH]c1=S)CCCC2`, the inhibition was 2.52% (inactive).

In the case of `CN(C)CCCCCN(C)Cc1cc2ccccc2o1`, the inhibition is 3.58% (inactive).

As for `COc1cc(NC(=O)COC(=O)c2ccc([N+](=O)[O-])s2)cc(OC)c1OC`, the inhibition is 23.3% (inactive).

Consider `COc1ccc(N2CCN(C(=O)C3CCN(C(=O)c4ccccc4Cl)CC3)CC2)cc1`, for which the inhibition is -0.01% (inactive).

For the compound `C=C1c2c(Cl)ccc(O)c2C(O)=C2C(=O)[C@]3(O)C(O)=C(C(N)=O)C(=O)[C@@H](N(C)C)[C@@H]3[C@@H](O)C12` (stereo partly specified), the inhibition was 32.6% (active).

For `COc1ccccc1C(=O)c1ccccc1C(=O)c1ccccc1`, the inhibition is 8.6% (inactive).

Turning to `O=C(/C=C/c1ccc2c(c1)OCCO2)c1ccc(O)cc1`, the inhibition was -1.41% (inactive).

As to `O=C(c1cc2cc(Br)cc(Br)c2oc1=O)N1CCOCC1`, the inhibition was 0.41% (inactive).

On to `COc1ccc(S(=O)(=O)/N=C2\C=C(NS(=O)(=O)c3ccccc3)C(=O)c3ccccc32)cc1`, for which the inhibition was -2.66% (inactive).

Turning to `CN(Cc1ccccc1)C(=O)C1CCCN(c2ncnc3c2nc2n3CCCCC2)C1` (stereo unspecified), the inhibition was 3.41% (inactive).

Regarding `Cc1ccc(C)c2[nH]c(=O)c(CCNC(=O)CC(C)C)cc12`, the inhibition is 13.2% (inactive).

With `COc1cccc(N(CC(=O)NCCSc2ccccn2)S(C)(=O)=O)c1`, the inhibition is 12.7% (inactive).

With `COc1ccccc1C(=O)N(Cc1ccc(C)o1)C1CCS(=O)(=O)C1` (stereo unspecified), the inhibition is 4.66% (inactive).

With `O=C1Nc2ccc([N+](=O)[O-])cc2C1=Nc1cccc(CO)c1`, the inhibition was 31.8% (active).

For `CC(=O)OC1CCC2(C)C(=CCC3C4CC(=O)N(O)C(=O)C4(C)CCC32)C1` (stereo unspecified), the inhibition is 1.29% (inactive).

`CCOC(=O)C1=C(CN2CCc3ccccc32)NC(=O)NC1c1cc(C)ccc1C` (stereo unspecified): the inhibition is 0.4% (inactive).

Consider `CC(=O)Nc1ccccc1OC(C)C(=O)N1CCC(C)CC1` (stereo unspecified), for which the inhibition is 1.25% (inactive).

On to `CCOC(=O)c1c(C)[nH]c2c1-c1ccccc1C(=O)C2=O`, for which the inhibition was 58.3% (active).

Consider `COc1ccc(CN(Cc2ccco2)S(=O)(=O)c2ccc(S(=O)(=O)N3CCCC3)cc2)cc1`, for which the inhibition is 4.29% (inactive).

Regarding `Cn1cccc1/C=N/NC(=O)c1ccc(OC(F)(F)C(F)F)cc1`, the inhibition was 4.01% (inactive).

Turning to `O=C1C=C(NS(=O)(=O)c2ccccc2)C(=O)c2ccccc21`, the inhibition is 13.3% (inactive).

In the case of `CC(Sc1nncs1)C(=O)NCc1ccc2c(c1)OCO2` (stereo unspecified), the inhibition was 4.2% (inactive).

For the compound `CCOC(=O)[C@H]1[C@H]2COc3ccc(Br)cc3[C@@H]2N2C(=O)CN(C)C(=O)[C@@]12C`, the inhibition was 2.41% (inactive).

Turning to `CCNC(=O)NNC(=O)C1CC(c2cccs2)=NO1` (stereo unspecified), the inhibition is 14.9% (inactive).

Take `CN1/C(=c2/s/c(=C3/C(=O)N(c4ccccc4)NC3=Nc3ccccc3)n(C)c2=O)C(C)(C)c2ccccc21`: the inhibition was 6.84% (inactive).

With `CC(C)C(C(=O)NC1CCCCC1)N(CC1CCCO1)C(=O)CNS(=O)(=O)c1ccc(F)cc1` (stereo unspecified), the inhibition was 3.67% (inactive).

As for `COc1ccccc1C(C)NC(=O)Cc1ccsc1` (stereo unspecified), the inhibition is 4.64% (inactive).

As to `Cc1ccc(S(=O)(=O)NNC(=O)Nc2cccc3ccccc23)cc1`, the inhibition is 3.24% (inactive).

Regarding `CC(=O)Nc1ccc(S(=O)(=O)N2CCC(C(=O)N[C@@H](Cc3ccccc3)C(=O)O)CC2)cc1`, the inhibition is -0.21% (inactive).

As to `Cc1ccc(C)c(NC(=O)NNC(=O)c2ccc3ccccc3c2O)c1`, the inhibition was 39.8% (active).

Consider `O=C(O)c1ccc(Cn2cnc3c(=S)nc[nH]c32)cc1`, for which the inhibition is -3% (inactive).

For `Cc1c(-c2ccccc2)n[nH]c1C(=O)N=Nc1c(O)[nH]c2ccccc12`, the inhibition was -61.7% (inactive).

As to `CC1=Nn2c(nnc2-c2ccccc2)SC1`, the inhibition was 6.68% (inactive).

For `COc1ccc(C2=NS(=O)(=O)N(C)C(C(=O)N(C)Cc3ccccc3)=C2)cc1`, the inhibition is 9.43% (inactive).

Take `Cc1ccc(C)c(S(=O)(=O)N2CCN(C(=O)Nc3ccccc3)CC2)c1`: the inhibition was 3.11% (inactive).

Turning to `COc1cccc(Cn2cc(/C=N/NC(=O)c3cc(O)cc(O)c3)c3ccccc32)c1`, the inhibition was 37.5% (active).

For `COc1ccc([N+](=O)[O-])cc1NCC(=O)c1ccc(C)cc1`, the inhibition was 8.91% (inactive).

For the compound `CC(C)N(C)C(=O)CCc1nnc(CCc2c[nH]c3ccccc23)o1`, the inhibition is 1.11% (inactive).

`OCCNc1nc2ccccc2n1-c1ncnc2sc3c(c12)CCC3`: the inhibition was 10.6% (inactive).

With `CN(C1CCS(=O)(=O)C1)S(=O)(=O)c1ccc2ccccc2c1` (stereo unspecified), the inhibition is 3.01% (inactive).

Turning to `O=C(NCc1ccccc1)C(c1cccnc1)N(C(=O)c1csnn1)c1ccc(F)cc1` (stereo unspecified), the inhibition was 4.83% (inactive).

For the compound `COC(=O)C1=C[C@@H](C(=O)OC)[C@@H]2C3=C(C(=O)[C@]2(C)NC(=O)c2ccccc2)[C@H](C)n2c(=O)n(C)c(=O)n2[C@@H]3C1`, the inhibition was 4.02% (inactive).

For `CN(C)[C@@H]1C(=O)C(C(N)=O)=C(O)[C@@]2(O)C(=O)C3=C(O)c4c(O)ccc(Cl)c4[C@@H](O)[C@H]3C[C@@H]12`, the inhibition is 11% (inactive).

As for `CC(C)C(=O)Nc1oc(-c2ccccc2)cc1C#N`, the inhibition was 1.75% (inactive).

Regarding `Fc1c(F)c(C(F)(F)F)c(F)c(F)c1N1CCN(c2ccc3nnc(C(F)(F)F)n3n2)CC1`, the inhibition was 6.38% (inactive).

`O=C1Nc2c(Br)cc(Br)cc2C1(O)N1CCOCC1` (stereo unspecified): the inhibition is 38% (active).

On to `COc1ccc(C(=O)OCC(=O)c2ccc(C)c(S(=O)(=O)N3CCOCC3)c2)cc1OC`, for which the inhibition was 14% (inactive).

In the case of `COC(=O)CCSc1cc([N+](=O)[O-])cc2c1c(C1OCCS1)nn2-c1ccccc1` (stereo unspecified), the inhibition is -0.28% (inactive).

Regarding `COCCNC(=S)N1CCC(NC(=O)C23CC4CC(CC(C4)C2)C3)CC1`, the inhibition is 7.45% (inactive).

Take `CCOC(=O)Cc1ncccc1C(=O)Nc1ccc(OC(F)(F)F)cc1`: the inhibition was 4.95% (inactive).

`COc1ccc(C(=O)NC(=S)N2CCCCC2c2cccnc2)cc1OC` (stereo unspecified): the inhibition was -1.07% (inactive).

As to `CC(NC(=O)c1ccccc1)C(=O)Nc1ccccc1` (stereo unspecified), the inhibition was 3.87% (inactive).

`CCn1ncc(C2=NOC(C(=O)Nc3ccccc3C(=O)OC)C2)c1C` (stereo unspecified): the inhibition is 9.12% (inactive).

Turning to `C[C@H](NC(=O)c1ccccc1Cl)C(=O)OCC(=O)N1CCN(c2ccccc2)CC1`, the inhibition was 2.77% (inactive).

On to `Cc1cccc(N=C2NC(=O)/C(=C/c3cn(C)c4ccccc34)S2)c1`, for which the inhibition is 31.3% (active).

For the compound `COc1ccc(C2=Nn3c(nnc3-c3ccccc3OC)SC2)cc1OC1CCCC1`, the inhibition was 38.3% (active).

On to `Cc1cc(NC(=O)CCC(=O)N(CC(=O)NCC2CCCO2)c2ccccc2)no1` (stereo unspecified), for which the inhibition is -3.62% (inactive).

For `CC1CCCC(NC(=O)COC(=O)[C@@H]2CC(O)CN2S(=O)(=O)c2ccc3c(c2)OCCO3)C1C` (stereo partly specified), the inhibition is -2.21% (inactive).

Regarding `O=C(NNc1ccccc1Cl)C(O)(c1cccc(C(F)(F)F)c1)c1cccc(C(F)(F)F)c1`, the inhibition was 8.34% (inactive).

Regarding `CCOc1ccc(S(=O)(=O)n2ccnc2)c2ccccc12`, the inhibition is 4.28% (inactive).

Regarding `COCCNC(=O)Nc1ccc2nc(-c3ccco3)c(-c3ccco3)nc2c1`, the inhibition was 26.5% (active).

Regarding `NC(=O)[C@H]1CC2(CC(c3cccc(NC(=O)[C@H]4CCC(=O)N4)c3)=NO2)CN1C(=O)c1ccccc1C(=O)c1ccccc1` (stereo partly specified), the inhibition is -3.78% (inactive).

Turning to `COc1ccc(C(C)=O)cc1COC(=O)Cn1cnc2ccccc2c1=O`, the inhibition was 6.33% (inactive).

On to `CCNS(=O)(=O)c1ccc(CCC(=O)N2CCN(c3cc(Cl)ccc3C)CC2)cc1`, for which the inhibition is 8.42% (inactive).

As for `COc1ccc(NC(=O)CCCC(=O)c2ccccc2)cc1`, the inhibition is -0.24% (inactive).

Regarding `O=C(Cn1nc([N+](=O)[O-])nc1Br)NC1CCCCC1`, the inhibition is 11% (inactive).

Regarding `Cc1c2cnn(CC(=O)NCc3ccccn3)c(=O)c2c(C)n1Cc1ccc(Cl)cc1`, the inhibition was 0.23% (inactive).

Regarding `C/C=N/N(c1ccccc1)c1ccccc1`, the inhibition was 0.33% (inactive).

Turning to `Cn1c(Cc2cccs2)nnc1SCC(=O)Nc1ccccc1`, the inhibition was 10.8% (inactive).

Regarding `Cc1ccc(S(=O)(=O)N2CCN(C(=O)Cc3sc(C)nc3-c3ccc(F)cc3)CC2)c(C)c1`, the inhibition is 4.17% (inactive).

Take `CCC(C(=O)Nc1ccc(C(C)C)cc1)c1ccccc1` (stereo unspecified): the inhibition was -2.07% (inactive).

As to `COC(=O)c1ccccc1NC(=O)CSc1n[nH]c(-c2ccncc2)n1`, the inhibition is -3.63% (inactive).

In the case of `CCN(CC)S(=O)(=O)N1CCC(C(=O)NC(C)CCc2ccccc2)CC1` (stereo unspecified), the inhibition was 9.79% (inactive).

Consider `O=C(CN1C(=O)NC2(CCCCCC2)C1=O)Nc1ccc([N+](=O)[O-])cc1`, for which the inhibition was 7% (inactive).

Regarding `O=c1[nH]cccc1-c1nc2ccccc2n1Cc1ccc(Cl)cc1`, the inhibition is 6.48% (inactive).

In the case of `CN1CCN(C(=O)c2cnn(-c3ccccc3)c2NC(=O)c2ccc([N+](=O)[O-])cc2)CC1`, the inhibition is 6.79% (inactive).

`CCCN(CCC)C(=O)C1c2ccccc2Oc2ccccc21`: the inhibition is 27.8% (active).

For the compound `CCCc1nc(N)nc2c1C(=O)CC(C)(C)C2`, the inhibition is 3.91% (inactive).

As to `O=C(NCc1cccnc1)c1ccc(CS(=O)(=O)c2ccc(Br)cc2)o1`, the inhibition is 2.95% (inactive).

`COc1cccc(/C=C/C(=O)OCC(=O)N2CCN(c3ccccc3)CC2)c1`: the inhibition is -3.05% (inactive).

In the case of `c1ccc(-c2c[nH]c(-c3ccccc3)c2)cc1`, the inhibition was 3.23% (inactive).

Regarding `C[n+]1cccc(C(=O)O)c1`, the inhibition was 4.85% (inactive).

`O=C(CN1C(=O)NC2(CCCCCC2)C1=O)NC1CC1`: the inhibition is 8.06% (inactive).

As to `CCOC(=O)c1[nH]c2ccccc2c1N=C(C)N(CC)CC`, the inhibition was 9.46% (inactive).

Take `O=C(NN=C1CCC(=NNC(=O)c2cccnc2)CC1)c1cccnc1`: the inhibition is 8.42% (inactive).

Take `CCCCN=C1C([N+](=O)[O-])=CC=C2C1=NC1(CCCCC1)N2O`: the inhibition is 7.2% (inactive).

For the compound `O/N=C1\CC2(Cc3nonc31)OCCO2`, the inhibition is 2.79% (inactive).

On to `CCCS(=O)(=O)N1CCCC(C(=O)NCCN2CCCCC2C)C1` (stereo unspecified), for which the inhibition is -3.97% (inactive).

Take `O=C(NC1=CC(=O)c2ccccc2C1=O)c1ccccc1`: the inhibition is 28.6% (active).

Take `Cc1cccnc1CCNC(=O)C1CCC(=O)N(Cc2cccc(F)c2)C1` (stereo unspecified): the inhibition was 2.19% (inactive).

(Values after PubChem BioAssay AID492972 (The Scripps Research Institute Molecular Screening Center, 2010).)
